These results are taken from PubChem BioAssay.

“And” between values parts separate entries of the source, which are not always exact repeats. Equal values may be shown once. More than one record can exist for a structure, and the calls need not agree. The source made the active and inactive calls.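 Rule for the calls: active = normalized viability below 100% at a tested concentration; inactive = the rest.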

The nature of one test: ovarian cancer cell viability with rucaparib, profiling panel, oncology-focused library, rucaparib conditional (AID 1508598). Conditions: patient-derived ovarian cancer cells, CellTiter-Glo viability, 144 h; at 0.00488 µM; OCI-C5x cells; with rucaparib 10 µM; stronger effect = lower value; 100% = cells with rucaparib alone.
On to `Cc1ccc(NC(=O)c2ccc(CN3CCN(C)CC3)cc2)cc1Nc1nccc(-c2cccnc2)n1`, for which the viability is 113% (inactive) and 114% (inactive).
On the same count and under the same terms, in the case of `O=NN(CCCl)C(=O)NC1CCCCC1` it was 107% (inactive); in that of `O=c1c(O)c(-c2ccc(O)c(O)c2)oc2cc(O)cc(O)c12`, 117% (inactive).
On the same count and under the same terms, next, `COc1cc2c(N3CCN(C(=O)Nc4ccc(OC(C)C)cc4)CC3)ncnc2cc1OCCCN1CCCCC1`: 112% (inactive).
As for `COC(=O)Nc1nc2ccc(C(=O)c3cccs3)cc2[nH]1`, the viability is 112% (inactive).
Same read-out and setting: in the case of `CN(Cc1cnc2nc(N)nc(N)c2n1)c1ccc(C(=O)N[C@@H](CCC(=O)O)C(=O)O)cc1` it was 113% (inactive).

The test is the same for the next values; noted with them: patient-derived ovarian cancer cells, CellTiter-Glo viability, 144 h; at 0.00488 µM; OCI-C5x cells; without rucaparib; stronger effect = lower value.
Consider `Cc1ccc(NC(=O)c2ccc(CN3CCN(C)CC3)cc2)cc1Nc1nccc(-c2cccnc2)n1`, for which the viability was 108% (inactive) and 102% (inactive).
The same measure, in the same setting: next, `O=NN(CCCl)C(=O)NC1CCCCC1`: 120% (inactive); `O=c1c(O)c(-c2ccc(O)c(O)c2)oc2cc(O)cc(O)c12`: 129% (inactive); `COc1cc2c(N3CCN(C(=O)Nc4ccc(OC(C)C)cc4)CC3)ncnc2cc1OCCCN1CCCCC1`: 97.5% (active).
Still for that read-out and setting: in the case of `COC(=O)Nc1nc2ccc(C(=O)c3cccs3)cc2[nH]1` it was 108% (inactive); in that of `CN(Cc1cnc2nc(N)nc(N)c2n1)c1ccc(C(=O)N[C@@H](CCC(=O)O)C(=O)O)cc1`, 106% (inactive).

The test is the same for the next values; noted with them: patient-derived ovarian cancer cells, CellTiter-Glo viability, 144 h; at 0.00488 µM; OCI-P5x cells; with rucaparib 20 µM; stronger effect = lower value; 100% = cells with rucaparib alone.
In the case of `Cc1ccc(NC(=O)c2ccc(CN3CCN(C)CC3)cc2)cc1Nc1nccc(-c2cccnc2)n1`, the viability was 92.2% (active) and 93.1% (active).
On the same count and under the same terms, in the case of `O=NN(CCCl)C(=O)NC1CCCCC1` it was 94.7% (active); in that of `O=c1c(O)c(-c2ccc(O)c(O)c2)oc2cc(O)cc(O)c12`, 104% (inactive).
Turning to `COc1cc2c(N3CCN(C(=O)Nc4ccc(OC(C)C)cc4)CC3)ncnc2cc1OCCCN1CCCCC1`, the viability was 114% (inactive).
With `COC(=O)Nc1nc2ccc(C(=O)c3cccs3)cc2[nH]1`, the viability is 87.3% (active).
Still for that read-out and setting: in the case of `CN(Cc1cnc2nc(N)nc(N)c2n1)c1ccc(C(=O)N[C@@H](CCC(=O)O)C(=O)O)cc1` it was 111% (inactive).

The same test, now with this note: patient-derived ovarian cancer cells, CellTiter-Glo viability, 144 h; at 0.00488 µM; OCI-P5x cells; without rucaparib; stronger effect = lower value.
`Cc1ccc(NC(=O)c2ccc(CN3CCN(C)CC3)cc2)cc1Nc1nccc(-c2cccnc2)n1`: the viability was 99.4% (active) and 94.5% (active).
On the same count and under the same terms, in the case of `O=NN(CCCl)C(=O)NC1CCCCC1` it was 109% (inactive).
Still for that read-out and setting: in the case of `O=c1c(O)c(-c2ccc(O)c(O)c2)oc2cc(O)cc(O)c12` it was 105% (inactive); in that of `COc1cc2c(N3CCN(C(=O)Nc4ccc(OC(C)C)cc4)CC3)ncnc2cc1OCCCN1CCCCC1`, 96.8% (active).
On to `COC(=O)Nc1nc2ccc(C(=O)c3cccs3)cc2[nH]1`, for which the viability was 58% (active).
The same measure, in the same setting: in the case of `CN(Cc1cnc2nc(N)nc(N)c2n1)c1ccc(C(=O)N[C@@H](CCC(=O)O)C(=O)O)cc1` it was 111% (inactive).

The same test, now with this note: patient-derived ovarian cancer cells, CellTiter-Glo viability, 144 h; at 0.0195 µM; OCI-C5x cells; with rucaparib 10 µM; stronger effect = lower value; 100% = cells with rucaparib alone.
For `Cc1ccc(NC(=O)c2ccc(CN3CCN(C)CC3)cc2)cc1Nc1nccc(-c2cccnc2)n1`, the viability was 120% (inactive) and 104% (inactive).
Same read-out and setting: next, `O=NN(CCCl)C(=O)NC1CCCCC1`: 121% (inactive).
On to `O=c1c(O)c(-c2ccc(O)c(O)c2)oc2cc(O)cc(O)c12`, for which the viability was 127% (inactive).
On the same count and under the same terms, in the case of `COc1cc2c(N3CCN(C(=O)Nc4ccc(OC(C)C)cc4)CC3)ncnc2cc1OCCCN1CCCCC1` it was 109% (inactive); in that of `COC(=O)Nc1nc2ccc(C(=O)c3cccs3)cc2[nH]1`, 96.1% (active); in that of `CN(Cc1cnc2nc(N)nc(N)c2n1)c1ccc(C(=O)N[C@@H](CCC(=O)O)C(=O)O)cc1`, 105% (inactive).

Staying with this test, now noted: patient-derived ovarian cancer cells, CellTiter-Glo viability, 144 h; at 0.0195 µM; OCI-C5x cells; without rucaparib; stronger effect = lower value.
For `Cc1ccc(NC(=O)c2ccc(CN3CCN(C)CC3)cc2)cc1Nc1nccc(-c2cccnc2)n1`, the viability is 112% (inactive) and 98.4% (active).
Still for that read-out and setting: in the case of `O=NN(CCCl)C(=O)NC1CCCCC1` it was 122% (inactive); in that of `O=c1c(O)c(-c2ccc(O)c(O)c2)oc2cc(O)cc(O)c12`, 125% (inactive); in that of `COc1cc2c(N3CCN(C(=O)Nc4ccc(OC(C)C)cc4)CC3)ncnc2cc1OCCCN1CCCCC1`, 98.4% (active).
The same measure, in the same setting: next, `COC(=O)Nc1nc2ccc(C(=O)c3cccs3)cc2[nH]1`: 74% (active); `CN(Cc1cnc2nc(N)nc(N)c2n1)c1ccc(C(=O)N[C@@H](CCC(=O)O)C(=O)O)cc1`: 103% (inactive).

Staying with this test, now noted: patient-derived ovarian cancer cells, CellTiter-Glo viability, 144 h; at 0.0195 µM; OCI-P5x cells; with rucaparib 20 µM; stronger effect = lower value; 100% = cells with rucaparib alone.
On to `Cc1ccc(NC(=O)c2ccc(CN3CCN(C)CC3)cc2)cc1Nc1nccc(-c2cccnc2)n1`, for which the viability was 94.9% (active) and 104% (inactive).
Same read-out and setting: in the case of `O=NN(CCCl)C(=O)NC1CCCCC1` it was 97.1% (active); in that of `O=c1c(O)c(-c2ccc(O)c(O)c2)oc2cc(O)cc(O)c12`, 105% (inactive).
Consider `COc1cc2c(N3CCN(C(=O)Nc4ccc(OC(C)C)cc4)CC3)ncnc2cc1OCCCN1CCCCC1`, for which the viability is 130% (inactive).
On the same count and under the same terms, in the case of `COC(=O)Nc1nc2ccc(C(=O)c3cccs3)cc2[nH]1` it was 68.5% (active); in that of `CN(Cc1cnc2nc(N)nc(N)c2n1)c1ccc(C(=O)N[C@@H](CCC(=O)O)C(=O)O)cc1`, 103% (inactive).
